For four compounds, outcome and AC50 results are on record in PubChem BioAssay (EPA / NIEHS).

Each structure is given as a SMILES string. Activity calls are given as the source filed them. How the source made its calls: active means hit-call score of the fitted dose curve at least 0.9, where 1 is the maximum; inactive means score below 0.9.

Read-out in experiment [1]: TIMP metallopeptidase inhibitor 1 (TIMP1), TIMP1 (gene 7076)
The experiment is described as follows: BSK_hDFCGF_TIMP1: BioMAP Diversity Plus: hDFCGF Assay for TIMP metallopeptidase inhibitor 1 (TIMP1) Biomarker Activity (AID 2283062). To be noted: primary human foreskin fibroblasts; actives raise or lower the signal. The method, boiled down:
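Bidirectional curve fitting against DMSO baseline yielded this endpoint, based on ELISA detection of TIMP-1 in primary human foreskin fibroblasts exposed to compound for 24 h.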

Read-out in experiment [2]: Monokine induced gamma interferon (MIG), CXCL9 (gene 4283)
The experiment is described as follows: BSK_hDFCGF_MIG: BioMAP Diversity Plus: hDFCGF Assay for Monokine induced gamma interferon (MIG) Biomarker Activity (AID 2283063). To be noted: primary human foreskin fibroblasts; actives raise or lower the signal. The procedure, abridged: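 Endpoint derived by bidirectional fitting relative to DMSO; MIG quantified via ELISA in primary human foreskin fibroblasts harvested 24 h after dosing.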

Read-out in experiment [3]: Matrix Metallopeptidase 1 (MMP1), MMP1 (gene 4312)
The experiment is described as follows: BSK_hDFCGF_MMP1: BioMAP Diversity Plus: hDFCGF Assay for Matrix Metallopeptidase 1 (MMP1) Biomarker Activity (AID 2283064). To be noted: primary human foreskin fibroblasts; actives raise or lower the signal. The method, boiled down: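 ELISA read-out of MMP1 from human foreskin fibroblasts (primary skin cells), 24 h post-dose. Gain or loss of signal was fitted bidirectionally versus DMSO negative control; cytotoxicity was checked by SRB in parallel cultures.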

Read-out in experiment [4]: Vascular cell adhesion molecule 1 (VCAM1), VCAM1 (gene 7412)
In words: BSK_hDFCGF_VCAM1: BioMAP Diversity Plus: hDFCGF Assay for Vascular cell adhesion molecule 1 (VCAM1) Biomarker Activity (AID 2283065).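 On AC50: VCAM-1 protein level quantified by ELISA after 24 h chemical exposure.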 The conditions noted are these: primary human foreskin fibroblasts; actives raise or lower the signal. The method, boiled down: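 Measured after 24 h chemical treatment of primary human skin fibroblasts, VCAM-1 was detected by ELISA and concentration-response analysed in both directions versus DMSO vehicle.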

Read-out in experiment [5]: Plasminogen activator inhibitor-1 (PAI1), SERPINE1 (gene 5054)
In words: BSK_hDFCGF_PAI1: BioMAP Diversity Plus: hDFCGF Assay for Plasminogen activator inhibitor-1 (PAI1) Biomarker Activity (AID 2283066). To be noted: primary human foreskin fibroblasts; actives raise or lower the signal. The method, boiled down:
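PAI-1 levels in human dermal foreskin fibroblasts were quantified by ELISA 24 h after dosing, with gain or loss analysed against DMSO. Overt cytotoxicity was checked by sulforhodamine B total-protein staining in parallel cultures.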

Read-out in experiment [6]: Intercellular Adhesion Molecule 1 (ICAM1), ICAM1 (gene 3383)
The experiment is described as follows: BSK_KF3CT_ICAM1: BioMAP Diversity Plus: KF3CT Assay for Intercellular Adhesion Molecule 1 (ICAM1) Biomarker Activity (AID 2283067). To be noted: primary human keratinocytes with fibroblasts; actives raise or lower the signal. The procedure, abridged:
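Bidirectional curve fitting against a DMSO baseline was applied to ICAM-1 ELISA signal from primary human skin co-cultures harvested 24 h after treatment, with SRB staining of parallel wells for overt cytotoxicity.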

Read-out in experiment [7]: Interferon-gamma inducible Protein 10 (IP10), CXCL10 (gene 3627)
The experiment is described as follows: BSK_KF3CT_IP10: BioMAP Diversity Plus: KF3CT Assay for Interferon-gamma inducible Protein 10 (IP10) Biomarker Activity (AID 2283068). The conditions noted are these: primary human keratinocytes with fibroblasts; actives raise or lower the signal. The method, boiled down:
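In a primary skin co-culture of keratinocytes and fibroblasts, IP-10 is quantified by ELISA at 24 h after dosing. SRB staining of parallel wells monitors overt toxicity. Curves are fitted both directions against DMSO.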

Experiment [8] in a line: BSK_KF3CT_SRB: Viability Assessment in the BioMAP Diversity Plus: KF3CT Assay (AID 2283069).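 Further: read 24 h after compound addition.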 To be noted: primary human keratinocytes with fibroblasts. The procedure, abridged:
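SRB read-out at 560 nm (0.1% stain, TCA-fixed cells) gauges overt cytotoxicity in a human skin keratinocyte–fibroblast co-culture 24 h post-dosing. Signal change was fitted bidirectionally relative to DMSO control.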

Read-out in experiment [9]: Interleukin-1 alpha (IL1a), IL1A (gene 3552)
In words: BSK_KF3CT_IL1a: BioMAP Diversity Plus: KF3CT Assay for Interleukin-1 alpha (IL1a) Biomarker Activity (AID 2283070). The conditions noted are these: primary human keratinocytes with fibroblasts; actives raise or lower the signal. The method, boiled down: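 Primary skin co-culture (keratinocytes, foreskin fibroblasts), 24 h exposure; ELISA for IL-1a; bidirectional curve fit vs DMSO.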

Read-out in experiment [10]: TIMP metallopeptidase inhibitor 2 (TIMP2), TIMP2 (gene 7077)
In words: BSK_KF3CT_TIMP2: BioMAP Diversity Plus: KF3CT Assay for TIMP metallopeptidase inhibitor 2 (TIMP2) Biomarker Activity (AID 2283071). To be noted: primary human keratinocytes with fibroblasts; actives raise or lower the signal. The method, boiled down:
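TIMP-2 measured by ELISA at 24 h in human keratinocyte/fibroblast primary co-cultures exposed to chemicals. Both increases and decreases were fitted against DMSO. Parallel cultures were stained with SRB for total protein as an overt-cytotoxicity check.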

Read-out in experiment [11]: Transforming growth factor beta 1 (TGFb1), TGFB1 (gene 7040)
The experiment is described as follows: BSK_KF3CT_TGFb1: BioMAP Diversity Plus: KF3CT Assay for Transforming growth factor beta 1 (TGFb1) Biomarker Activity (AID 2283072). The conditions noted are these: primary human keratinocytes with fibroblasts; actives raise or lower the signal. The procedure, abridged:
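ELISA quantifies TGF-b1 at 24 h post-dose in a primary human skin co-culture of keratinocytes and fibroblasts, with gain or loss judged against DMSO. Parallel SRB total-protein staining flags overt cytotoxicity.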

Read-out in experiment [12]: C-C motif chemokine 2 (Homo sapiens) (UniProt P13500)
In words: BSK_KF3CT_MCP1: BioMAP Diversity Plus: KF3CT Assay for Monocyte Chemoattractant Protein 1 (MCP1/CCL2) Biomarker Activity (AID 2283073). The conditions noted are these: primary human keratinocytes with fibroblasts; actives raise or lower the signal. The procedure, abridged: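 Biomarker MCP-1 is measured by ELISA in primary human keratinocytes co-cultured with foreskin fibroblasts, 24 h after chemical treatment; DMSO serves as the negative control and activity baseline.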

Read-out in experiment [13]: Matrix Metallopeptidase 9 (MMP9), MMP9 (gene 4318)
In words: BSK_KF3CT_MMP9: BioMAP Diversity Plus: KF3CT Assay for Matrix Metallopeptidase 9 (MMP9) Biomarker Activity (AID 2283074).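 On AC50: MMP9 protein level quantified by ELISA in the co-culture.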 To be noted: primary human keratinocytes with fibroblasts; actives raise or lower the signal. The procedure, abridged: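 ELISA read-out of MMP-9 at 24 h post-dosing in a co-culture of human skin keratinocytes and foreskin fibroblasts. Gain or loss of signal was fitted in both directions against DMSO.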

Read-out in experiment [14]: urokinase plasminogen activator (uPA), PLAU (gene 5328)
In words: BSK_KF3CT_uPA: BioMAP Diversity Plus: KF3CT Assay for urokinase plasminogen activator (uPA) Biomarker Activity (AID 2283075). To be noted: primary human keratinocytes with fibroblasts; actives raise or lower the signal. The procedure, abridged:
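Skin co-culture (keratinocytes + foreskin fibroblasts), human primary; 24 h post-dose; uPA by ELISA; gain/loss fit vs DMSO baseline.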

Read-out in a further experiment: CD40, CD40 (gene 958)
In words: BSK_LPS_CD40: BioMAP Diversity Plus: LPS Assay for CD40 Biomarker Activity (AID 2283076). The conditions noted are these: primary human HUVEC with PBMC; actives raise or lower the signal. The procedure, abridged: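 Using a multiplexed primary human co-culture (umbilical vein endothelium plus PBMC), CD40 was read by ELISA 24 h after dosing, with cytotoxicity tracked by sulforhodamine B staining of parallel cultures and activity fitted bidirectionally versus DMSO.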

Read-out in experiment [15]: E-selectin (Homo sapiens) (UniProt P16581)
The experiment is described as follows: BSK_LPS_Eselectin: BioMAP Diversity Plus: LPS Assay for Eselectin Biomarker Activity (AID 2283077). The conditions noted are these: primary human HUVEC with PBMC; actives raise or lower the signal. The procedure, abridged:
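Dose chemical onto LPS-driven HUVEC/PBMC co-culture; after 24 h, run ELISA for E-selectin; fit up- and down-going responses relative to DMSO control.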

The nature of experiment [16]: BSK_LPS_SRB: Viability Assessment in the BioMAP Diversity Plus: LPS Assay (AID 2283079).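 Further: total protein by sulforhodamine B absorbance as a cytotoxicity measure; measured one day after compound addition.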 To be noted: primary human HUVEC with PBMC. The method, boiled down: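 Cytotoxicity endpoint in human endothelial–PBMC co-culture: 24 h exposure, then SRB (0.1%) staining, 560 nm read.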
Read-out in experiment [17]: Interleukin-1 alpha (IL1a), IL1A (gene 3552)
In words: BSK_LPS_IL1a: BioMAP Diversity Plus: LPS Assay for Interleukin-1 alpha (IL1a) Biomarker Activity (AID 2283080). To be noted: primary human HUVEC with PBMC; actives raise or lower the signal. The method, boiled down: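 Primary human HUVEC and PBMC co-culture stimulated with LPS is dosed and harvested at 24 h. Both increases and decreases in ELISA-measured IL-1a are scored relative to DMSO.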

Read-out in experiment [18]: Monocyte Chemoattractant Protein-1 (MCP1), CCL2 (gene 6347)
In words: BSK_LPS_MCP1: BioMAP Diversity Plus: LPS Assay for Monocyte Chemoattractant Protein-1 (MCP1) Biomarker Activity (AID 2283081).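 On AC50: secreted MCP-1 protein quantified by ELISA in culture supernatant.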 The conditions noted are these: primary human HUVEC with PBMC; actives raise or lower the signal. The method, boiled down: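 Values derive from bidirectional fitting against DMSO of ELISA-measured MCP-1 in a human primary endothelial and mononuclear cell co-culture, 24 h after chemical addition under LPS activation.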

Read-out in experiment [19]: Interleukin-8 (IL8), CXCL8 (gene 3576)
The experiment is described as follows: BSK_LPS_IL8: BioMAP Diversity Plus: LPS Assay for Interleukin-8 (IL8) Biomarker Activity (AID 2283078). The conditions noted are these: primary human HUVEC with PBMC; actives raise or lower the signal. The procedure, abridged: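 In this LPS system, chemical-treated human umbilical vein endothelium/PBMC co-cultures were harvested at 24 h for IL-8 ELISA.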

Sequence of E-selectin (Homo sapiens) (P16581 whole entry, looked up): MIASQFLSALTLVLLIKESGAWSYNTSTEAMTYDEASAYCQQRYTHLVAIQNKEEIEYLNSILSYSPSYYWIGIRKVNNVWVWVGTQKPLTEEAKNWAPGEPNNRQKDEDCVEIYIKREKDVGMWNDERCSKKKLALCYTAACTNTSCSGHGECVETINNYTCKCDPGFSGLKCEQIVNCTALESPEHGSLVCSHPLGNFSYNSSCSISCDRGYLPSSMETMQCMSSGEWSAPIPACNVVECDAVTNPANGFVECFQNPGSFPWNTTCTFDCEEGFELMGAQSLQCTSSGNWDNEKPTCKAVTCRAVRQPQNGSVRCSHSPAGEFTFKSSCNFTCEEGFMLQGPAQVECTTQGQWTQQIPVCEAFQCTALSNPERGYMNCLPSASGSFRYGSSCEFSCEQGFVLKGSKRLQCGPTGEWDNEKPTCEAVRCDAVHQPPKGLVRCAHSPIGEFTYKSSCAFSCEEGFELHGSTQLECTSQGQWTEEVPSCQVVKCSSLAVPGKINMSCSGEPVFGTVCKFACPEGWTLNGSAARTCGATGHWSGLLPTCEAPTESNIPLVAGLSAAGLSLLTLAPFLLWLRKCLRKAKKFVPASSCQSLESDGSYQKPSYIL

For `CC(=O)OCC(COC(C)=O)OC(C)=O`, the outcome in experiment [1], in experiment [2], in experiment [3], in [4], in experiment [5] and in experiment [6] was inactive. In addition, the outcome in [7], in [8], in experiment [9], in [10], in experiment [11] and in experiment [12] was inactive. In addition, the outcome in [13] was “inactive”; in experiment [14], “inactive”; in the experiment with CD40, CD40 (gene 958), “inactive”; in experiment [15], “inactive”; in experiment [16], “inactive”; in experiment [17] it was “inactive”. The result in experiment [18] was inactive.

As to `CC(C)COC(=O)CCCCC(=O)OCC(C)C`, the result in experiment [1], in experiment [2], in experiment [3], in [4], in [5] and in experiment [6] was inactive. Moreover, the result in experiment [7], in experiment [9], in [10], in experiment [11], in experiment [13] and in [14] was inactive. Also, the outcome in the experiment with CD40, CD40 (gene 958) is “inactive”; in experiment [15] it was “inactive”; in experiment [19] it was “inactive”; in experiment [16], “inactive”; in [17], “inactive”; in experiment [18], “inactive”.

In the case of `CCN(CC)CCOc1ccc(C(=C(Cl)c2ccccc2)c2ccccc2)cc1`, the AC50 (commonly the concentration giving half of the maximal activity seen) in [1] is 13.6 µM (active); in experiment [2] it was 13 µM (active); in experiment [3], 13.2 µM (active); in experiment [4] it was 14.1 µM (active); in experiment [5], 9.48 µM (active); in experiment [6], 14 µM (active). The concentration at half-maximal activity (AC50) was 13.5 µM (active) in [7]; 14.5 µM (active) in experiment [9]; 12.4 µM (active) in experiment [11]; 14.3 µM (active) in [12]; 11.7 µM (active) in experiment [13]; 13.7 µM (active) in experiment [14]. For the same compound, the AC50 with CD40, CD40 (gene 958) is 8.67 µM (active); in [15], 13.3 µM (active); in [17], 8.81 µM (active); in [18], 14.3 µM (active).

For `CC(=O)CC(c1ccccc1)c1c(O)c2ccccc2oc1=O` (stereo not given), the outcome in experiment [1], in [2], in experiment [3], in [4], in experiment [5] and in experiment [6] was inactive. The result in experiment [7], in [8], in experiment [9], in experiment [11], in experiment [13] and in experiment [14] was inactive. Besides, the outcome with CD40, CD40 (gene 958) is “inactive”; in experiment [15] it was “inactive”; in experiment [19], “inactive”; in experiment [17], “inactive”; in experiment [18] it was “inactive”.
